This note sets out measurements from PubChem BioAssay (Tox21).

Values joined by “and” are separate entries in the source; they are usually repeats but may differ in a detail not shown here. Equal values may be shown once. Records with an inconclusive call do not appear. Some structures have more than one record in an assay (separate samples or runs), and their calls can disagree. Active and inactive are the calls of the source. Unless noted, the call rests on the fitted dose curve.

A short description of test [1]: qHTS assay to identify small molecule agonists of the vitamin D receptor (VDR) signaling pathway - cell viability counter screen (AID 743224; active means well fitted curve in the direction sought with a large enough effect in the repeat runs; an effect the other way counts as inactive or inconclusive; further: nearly all actives have a fitted effect of over 50% in size; further: potency means the concentration at half of the fitted maximal effect). The method, boiled down:
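VDR-bla cell line, quantitative HTS format; 16 h compound incubation (37C, 5% CO2); ATP-based CellTiter-Glo luminescence measured in the reporter assay wells.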

Test [2] is described as follows: qHTS assay to identify small molecule antagonists of the vitamin D receptor (VDR) signaling pathway - cell viability counter screen (AID 743225; active means well fitted curve in the direction sought with a large enough effect in the repeat runs; an effect the other way counts as inactive or inconclusive; further: nearly all actives have a fitted effect of over 50% in size). Put shortly:
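Cytotoxicity toward the VDR-bla HEK 293T line was scored by ATP-based CellTiter-Glo luminescence, read in the wells already used for the beta-lactamase readout after 16 h compound treatment under 3 nM 1-alpha,25-dihydroxyvitamin D3 stimulation.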

Test [3] in a line: qHTS assay to identify small molecule agonists of the NFkB signaling pathway (AID 1159509; active means well fitted curve in the direction sought with a large enough effect in the signal ratio in the repeat runs, not every such curve was filed as active; the % refers to the signal ratio; further: series mostly up to about 61 µM). Put shortly: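 NFkB-bla ME-180 cells with a beta-lactamase reporter under an NF-kB response element were plated overnight, treated with compounds in DMSO for 5 hr at 37 C, then loaded with FRET substrate for 1.5 hr at room temperature.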
For orientation: qHTS replaces the single test concentration by a dilution series.

Test [4] in a line: qHTS assay to identify small molecule agonists of the NFkB signaling pathway - cell viability counter screen (AID 1159515). Further: series mostly up to about 61 µM; nearly all actives have a fitted effect of over 55% in size. The method, boiled down: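 Viability in NFkB-bla ME-180 cells was measured by CellTiter-Glo luminescence, 30 min room temperature, in wells already treated 5 hr with compounds and read for reporter FRET.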
A short description of test [5]: qHTS assay to identify small molecule agonists of the endoplasmic reticulum stress response signaling pathway (AID 1159516; active means well fitted activation curve with a large enough effect in the signal ratio in the repeat runs, not every such curve was filed as active; the % refers to the signal ratio). The method, boiled down: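 ER stress element reporter (bla) in HeLa. 1,500 cells/well, overnight attachment; 5 hr compound; 2 hr RT substrate; dual-emission fluorescence.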
Test [6] can be described thus: qHTS assay to identify small molecule agonists of the endoplasmic reticulum stress response signaling pathway - cell viability counter screen (AID 1159517).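 Further: HeLa cells carrying an ER stress response element beta-lactamase reporter; series mostly up to about 61 µM; nearly all actives have a fitted effect of over 50% in size.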 Put shortly:
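Counter-screen wells were identical to the reporter wells. Cells were plated at 1,500 per well and dosed for 5 hr, then read for luminescence 30 min after CellTiter-Glo addition.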

Test [7] can be described thus: qHTS assay to identify small molecule antagonists of the retinoid-related orphan receptor gamma (ROR-gamma) signaling pathway - cell viability counter screen (AID 1159520; active means well fitted curve in the direction sought with a large enough effect in the repeat runs; an effect the other way counts as inactive or inconclusive; further: nearly all actives have a fitted effect of over 50% in size). Put shortly: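 Tet-on ROR gamma CHO cells were given compounds for 2 hr, then doxycycline hyclate at 1 uM final, and incubated 16 hr at 37 C. Viability was measured as ATP content by CellTiter-Glo luminescence.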

A short description of test [8]: qHTS assay to identify small molecule agonists of the AP-1 signaling pathway - cell viability counter screen (AID 1159525). Further: nearly all actives have a fitted effect of over 55% in size. Put shortly:
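AP-1-bla ME-180 cells in Opti-MEM with 0.5% dialyzed FBS, compound exposure 5 h at 37 C in 15-point titration. Viability read in the same wells as ATP content by CellTiter-Glo luminescence, normalised to tetra-n-octylammonium bromide and DMSO controls.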

Test [9] in a line: qHTS assay to identify small molecule agonists of the AP-1 signaling pathway (AID 1159526). Further: potency means the concentration at half of the fitted maximal effect.
The target of test [10] is Nuclear receptor ROR-gamma (Homo sapiens) (UniProt P51449). As to the kind of experiment: qHTS assay to identify small molecule antagonists of the retinoid-related orphan receptor gamma (ROR-gamma) signaling pathway (AID 1159521; active means well fitted curve in the direction sought with a large enough effect in the repeat runs; an effect the other way counts as inactive or inconclusive). The method, boiled down: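 Readout: ONE-Glo luciferase luminescence, 30 min at room temperature. System: Tet-on RORγ CHO, RORE-LUC. Sequence: compound 2 h, doxycycline 1 uM final, 16 h at 37 C.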

On to `O=C(O)COc1ccccc1`, for which the Potency result in test [1] and in test [9] was “inactive” in each case. Moreover, the compound was called inactive in test [2], in [3], in [4], in test [5], in test [6] and in test [7]. Further, in [8], the result was inactive.
`COP(=S)(OC)Oc1ccc(SC)c(C)c1`: the Potency result in test [1], in test [10] and in [9] was “inactive” throughout. For the same compound, the compound was called inactive in test [3], in [4], in test [6], in test [7] and in test [8].
Take `O=[N+]([O-])c1cc([As](=O)(O)O)ccc1O`: the Potency entry in test [1], in [10] and in [9] was “inactive” throughout. The call in test [2], in test [3], in test [4], in test [5], in [6] and in test [7] was inactive. For the same compound, the compound was called inactive in [8].
As for `Cc1cc(Cl)ccc1OC(C)C(=O)O` (stereo not drawn), the Potency result in [1], in test [10] and in [9] was “inactive” in each case. Also, the result in test [2], in test [3], in [4], in test [5], in [6] and in test [7] was inactive. The result in test [8] was inactive.
Take `N#Cc1ccccn1`: the Potency result in test [1], in [10] and in test [9] was “inactive” throughout. The result in [2], in test [3], in test [4], in test [5], in test [6] and in test [7] was inactive. Moreover, the call in test [8] was inactive.
For the compound `Cc1ccc(N)cc1`, the Potency result in test [1], in test [10] and in [9] was “inactive” in each case. Further, the compound was called inactive in [2], in test [3], in test [4], in test [5], in [6] and in test [7]. The outcome in test [8] was inactive.
As to `C=CC#N`, the Potency entry in test [1], in test [10] and in test [9] was “inactive” each time. Further, the compound was called inactive in [3], in test [4], in test [6], in test [7] and in test [8].
Regarding `O=C/C=C/c1ccccc1`, the Potency entry in [1], in [10] and in test [9] was “inactive” throughout. Further, the outcome in [2], in test [3], in test [4], in [5], in test [6] and in [7] was inactive. The outcome in [8] was inactive.
In the case of `CNc1cnn(-c2cccc(C(F)(F)F)c2)c(=O)c1Cl`, the Potency result in test [1], in test [10] and in [9] was “inactive” throughout. Further, the call in test [2], in [3], in test [4], in test [5], in [6] and in test [7] was inactive. The call in test [8] was inactive.
Turning to `O=C(O)C1C(C(=O)O)C2(Cl)C(Cl)=C(Cl)C1(Cl)C2(Cl)Cl` (stereo not drawn), the Potency result in [1], in test [10] and in [9] was “inactive” in each case. Also, the call in [3], in test [4], in test [6], in [7] and in [8] was inactive.
For the compound `CCOP(=S)(OCC)Oc1cc(C)nc(C(C)C)n1`, in test [1], the Potency entry was “inactive and 24.5 µM (active)”. The compound was classed as inactive in test [2], in test [3], in test [4], in test [5], in test [6] and in [7]. Also, the compound was called inactive in test [8]. Further, the Potency entry in test [10] and in test [9] was “inactive” each time.
As to `O=C(O)c1cc(Oc2ccc(C(F)(F)F)cc2Cl)ccc1[N+](=O)[O-]`, the Potency entry in test [1], in [10] and in test [9] was “inactive” in each case. Besides, the call in test [2], in test [3], in test [4], in [5], in test [6] and in [7] was inactive. Moreover, the outcome in test [8] was inactive.
With `C=CCN=C=S`, the Potency entry in test [1], in test [10] and in [9] was “inactive” in each case. The call in test [3], in [4], in test [6], in test [7] and in [8] was inactive.
Take `N#CN=C(N)N`: the Potency result in test [1], in test [10] and in test [9] was “inactive” in each case. The compound was classed as inactive in test [3], in test [4], in test [6], in test [7] and in [8].
As for `FC(F)(F)c1ccc(Cl)cc1`, the Potency entry in [1], in test [10] and in test [9] was “inactive” each time. For the same compound, the compound was called inactive in [3], in [4], in test [6], in [7] and in [8].
Turning to `CN(C)CCC#N`, the Potency entry in test [1], in test [10] and in test [9] was “inactive” each time. For the same compound, the call in test [2], in test [3], in test [4], in test [5], in [6] and in test [7] was inactive. Moreover, the outcome in [8] was inactive.
Consider `Nc1nc(N)nc(NC2CC2)n1`, for which, in test [1], the Potency result is “inactive and 43.6 µM (active)”. The call in [2], in test [3], in test [4], in test [6], in test [7] and in test [8] was inactive. The Potency entry in test [10] and in [9] was “inactive” throughout.
Regarding `O=P1(NCCCl)OCCCN1CCCl` (stereo not drawn), the Potency entry in test [1], in test [10] and in test [9] was “inactive” each time. Besides, the compound was classed as inactive in [3], in test [4], in test [6], in test [7] and in [8].
As for `CC(=O)C1CCOC1=O` (stereo not drawn), the Potency entry in test [1], in test [10] and in [9] was “inactive” throughout. In addition, the compound was called inactive in [2], in test [3], in test [4], in [6], in test [7] and in test [8].
Turning to `O=S(=O)(O)OOS(=O)(=O)O`, the Potency result in test [1], in test [10] and in test [9] was “inactive” throughout. Also, the compound was classed as inactive in test [2], in [3], in test [4], in test [6], in test [7] and in test [8].
Consider `Cc1cccc(N)c1C`, for which the Potency result in test [1], in [10] and in [9] was “inactive” in each case. Moreover, the outcome in test [3], in [4], in test [6], in test [7] and in [8] was inactive.
Consider `Sc1ccccc1`, for which the Potency result in test [1] and in test [10] was “inactive” in each case. Moreover, the outcome in [2], in test [3], in test [4], in test [6], in [7] and in test [8] was inactive. The Potency in test [9] was 49.7 µM (active) and inactive.
With `CN(C)C(=O)C(c1ccccc1)c1ccccc1`, the Potency result in test [1], in test [10] and in test [9] was “inactive” each time. Also, the outcome in test [2], in test [3], in [4], in test [6], in test [7] and in test [8] was inactive.
